From PubChem BioAssay (NCATS) come the findings set out here.

“And” between values parts separate entries of the source, which are not always exact repeats. Equal entries are not always repeated. Results filed as inconclusive are left out. A number with no mark means an inactive call. The source made the active and inactive calls. Calls follow the shape of the dose curve; as a rule, active = well fitted curve in the direction sought with a large enough effect; inconclusive = small, poorly fitted or top-dose-only effect, or another doubt; inactive = no such curve, though single readings can be large; an effect the other way counts as inactive or inconclusive.

For one assay, the system named is MKL-1. Nature of the assay: qHTS assay to identify novel small-molecules to repurpose for Merkel cell carcinoma treatment (AID 1296009). Also: nearly all actives have a fitted effect of over 60% in size. The settings on record: MCC and control cell lines, CellTiter-Glo viability, 72 h; series mostly up to 46 µM. In short, it runs like this:
(§1)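 Dose-response viability screen; 72 hr exposure at 37 degree celsius; CellTiter-Glo added, 10 min room temperature, luminescence read; RLUs scaled between no-cell and DMSO wells.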
For orientation: qHTS replaces the single test concentration by a dilution series.

For the next assay, the system named is MKL-2. The description is as above. The settings on record: MCC and control cell lines, CellTiter-Glo viability, 72 h; series mostly up to 46 µM. In short, it runs like this: as §1
(ATP-based viability assays read luminescence as a measure of living cells.)

Another assay has as its system UISO. Described as above. The settings on record: MCC and control cell lines, CellTiter-Glo viability, 72 h; series mostly up to 46 µM. In short, it runs like this:
as §1

The next assay deals with HeLa. The assay is described as follows: Primary qHTS to identify gynecologic anti-cancer compounds using libraries of approved drugs and bioactive compounds (AID 1345084). Also: nearly all actives have a fitted effect of over 55% in size. As to conditions: Gynecologic cancer cell panel viability, ATPlite luminescence, 48 h; series mostly up to 57.5 µM. In short, it runs like this: (§2)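 ATP-based viability (ATPlite), 1,000 cells/well, 16 h pre-incubation, 48 h compound at 37 C, 5% CO2, 15 min RT before read.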

In another assay the test system is Hek293T. The assay is described as above. The settings on record: Gynecologic cancer cell panel viability, ATPlite luminescence, 48 h, control line for the selectivity index; series mostly up to 57.5 µM. An outline of the steps:
as §2

The subject of a further assay is JEG-3. The description is as above. The settings on record: Gynecologic cancer cell panel viability, ATPlite luminescence, 48 h; series mostly up to 57.5 µM. In short, it runs like this:
as §2

The subject of a further assay is OV90. The assay is described as above. The settings on record: Gynecologic cancer cell panel viability, ATPlite luminescence, 48 h; series mostly up to 57.5 µM. An outline of the steps:
as §2

The next assay relates to SKOV3. The description is as above. As to conditions: Gynecologic cancer cell panel viability, ATPlite luminescence, 48 h; series mostly up to 57.5 µM. An outline of the steps: as §2
In a further assay the test system is Tov-21-G. The description is as above. The settings on record: Gynecologic cancer cell panel viability, ATPlite luminescence, 48 h; series mostly up to 57.5 µM. An outline of the steps: as §2
The next assay has as its system Tov112D. The description is as above. The settings on record: Gynecologic cancer cell panel viability, ATPlite luminescence, 48 h; series mostly up to 57.5 µM. In short, it runs like this:
as §2

The subject of another assay is MCC-26. The assay is described as follows: qHTS assay to identify novel small-molecules to repurpose for Merkel cell carcinoma treatment (AID 1296009). Also: nearly all actives have a fitted effect of over 60% in size. The settings on record: MCC and control cell lines, CellTiter-Glo viability, 72 h; series mostly up to 46 µM. In short, it runs like this:
as §1

For another assay, the system named is Es-2. The assay is described as follows: Primary qHTS to identify gynecologic anti-cancer compounds using libraries of approved drugs and bioactive compounds (AID 1345084). Also: nearly all actives have a fitted effect of over 55% in size. The settings on record: Gynecologic cancer cell panel viability, ATPlite luminescence, 48 h; series mostly up to 57.5 µM. An outline of the steps:
as §2

The nature of assay [1]: Drug repurposing screens with cells derived from glioblastoma tumor samples (AID 1345199). Also: nearly all actives have a fitted effect of over 40% in size. The settings on record: GBM patient neurospheres viability, ATP luminescence, 48 h. In short, it runs like this: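 Primary testing used CD133+ neurospheres from four GBM patients, seven concentrations, 48 h exposure and ATP-based viability; confirmation added three slower-growing patient lines.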

The test system of a further assay is C33A. The assay is described as follows: Primary qHTS to identify gynecologic anti-cancer compounds using libraries of approved drugs and bioactive compounds (AID 1345084). Also: nearly all actives have a fitted effect of over 55% in size. As to conditions: Gynecologic cancer cell panel viability, ATPlite luminescence, 48 h; series mostly up to 57.5 µM. In short, it runs like this: as §2
Another assay relates to CAOV3. The assay is described as above. As to conditions: Gynecologic cancer cell panel viability, ATPlite luminescence, 48 h; series mostly up to 57.5 µM. An outline of the steps: as §2
A further assay has as its system CASKI. The assay is described as above. As to conditions: Gynecologic cancer cell panel viability, ATPlite luminescence, 48 h; series mostly up to 57.5 µM. In short, it runs like this:
as §2

Another assay concerns PA-1. Described as above. The settings on record: Gynecologic cancer cell panel viability, ATPlite luminescence, 48 h; series mostly up to 57.5 µM. An outline of the steps: as §2
In a further assay the test system is MCC-13. Nature of the assay: qHTS assay to identify novel small-molecules to repurpose for Merkel cell carcinoma treatment (AID 1296009). Also: nearly all actives have a fitted effect of over 60% in size. As to conditions: MCC and control cell lines, CellTiter-Glo viability, 72 h; series mostly up to 46 µM. An outline of the steps:
as §1

For the next assay, the system named is WaGa. Described as above. The settings on record: MCC and control cell lines, CellTiter-Glo viability, 72 h; series mostly up to 46 µM. In short, it runs like this:
as §1

Where [2] appears, read: at 45.9 µM (top of the series), tumour line B.
Where [3] appears, read: at 45.9 µM (top of the series), tumour line D.
Setting [4] is: at 46 µM (top of the series), tumour line A.
Setting [5] is: at 46.1 µM (top of the series), tumour line C.
% is scaled to controls: 0 for no effect and ±100 for the full control effect; potency is read from the fitted curve at half-maximal effect.

`CNCC(O)c1ccc(O)c(O)c1` (stereo unspecified): the Potency with MKL-1 was 16.8 µM (active); in the assay on MKL-2, 13.3 µM (active); with UISO, 16.8 µM (active); with SKOV3, 28.2 µM (active). Also, the Potency result in the assay on HeLa, with Hek293T, in the assay on JEG-3, in the assay on OV90, in the assay on Tov-21-G and with Tov112D was “inactive” each time.

For the molecule `COCCOC(=O)C1=C(C)NC(C)=C(C(=O)OC/C=C/c2ccccc2)C1c1cccc([N+](=O)[O-])c1` (stereo unspecified), the Potency result in the assay with MCC-26, with Es-2, in the assay on HeLa, in the assay with JEG-3, in the assay with OV90 and in the assay on Tov-21-G was “inactive” in each case. Moreover, in the assay with Tov112D, the Potency entry is “inactive”. In addition, the Potency with MKL-1 is 21.1 µM (active); in assay [1] (tumour line A), 3.55 µM (active); in assay [1] (tumour line C) it was 18.4 µM (active); in [1] (tumour line D), 12.6 µM (active). In addition, the activity, negative = cell killing in [1] (setting [2]) is 2.48%.

For the molecule `CC(=O)Oc1c(C)c(C)c2c(c1C)CC[C@@](C)(CCC[C@H](C)CCC[C@H](C)CCCC(C)C)O2`, the Potency entry in the assay on C33A, in the assay on CAOV3, with CASKI, in the assay on Es-2, in the assay with HeLa and in the assay with Hek293T was “inactive” throughout. Also, the Potency entry with JEG-3, with OV90, with PA-1, in the assay with SKOV3, with Tov-21-G and with Tov112D was “inactive” throughout. Besides, the activity, negative = cell killing in assay [1] (setting [2]) is -3.11% and -14.8% and -20.3%; in assay [1] (setting [3]), -2.72% and -19.7% and -14.1%; in assay [1] (setting [4]), -21.7% and -44.1%; in [1] (setting [5]), -8.98% and 2.94% and -0.939%.

With `CC[C@H]1CN2CCc3cc(OC)c(OC)cc3[C@@H]2C[C@@H]1C[C@H]1NCCc2cc(OC)c(OC)cc21`, the Potency with CASKI is 0.355 µM (active); in the assay with Es-2, 0.447 µM (active); in the assay with HeLa it was 0.398 µM (active); with Hek293T it was 0.282 µM (active); in the assay on JEG-3, 11.2 µM (active); in the assay on Tov-21-G, 3.55 µM (active). Also, the Potency in the assay on Tov112D was 0.355 µM (active).

In the case of `NC(=O)c1ncn([C@@H]2O[C@H](CO)[C@@H](O)[C@H]2O)n1`, the Potency result with CASKI, in the assay on Es-2, in the assay with HeLa, in the assay with Hek293T, in the assay on JEG-3 and in the assay with Tov112D was “inactive” each time. In addition, the activity, negative = cell killing in assay [1] (setting [2]) is -11%; in [1] (setting [3]), -8.98%; in [1] (setting [4]), -27.6%; in assay [1] (setting [5]) it was -10.2%.

Consider `CN(C)CCOC(C)(c1ccccc1)c1ccccn1` (stereo unspecified), for which the Potency entry with MCC-13, with MKL-1, in the assay with MKL-2, in the assay on UISO, in the assay with WaGa and in the assay with C33A was “inactive” each time. In addition, the Potency entry with CAOV3, in the assay with CASKI, in the assay with Es-2, with HeLa, in the assay with Hek293T and in the assay on JEG-3 was “inactive” throughout. The Potency result in the assay on OV90, with PA-1, in the assay with SKOV3, in the assay with Tov-21-G and in the assay with Tov112D was “inactive” in each case. Besides, the activity, negative = cell killing in [1] (setting [2]) was -6.13%; in assay [1] (setting [3]) it was -4.11%; in assay [1] (setting [5]), -0.022%. Besides, the Potency in assay [1] (tumour line A) was 15.8 µM (active).

For `CNCCC(Oc1ccc(C(F)(F)F)cc1)c1ccccc1` (stereo unspecified), the Potency in the assay with MKL-1 was 26.6 µM (active); in the assay with WaGa, 21.1 µM (active); in [1] (tumour line A), 3.55 µM (active); in assay [1] (tumour line B), 20 µM (active). The Potency entry in the assay with JEG-3 and in the assay on Tov112D was “inactive” each time. Also, in assay [1] (setting [5]), the activity, negative = cell killing was -4.69%.

As for `[Cl][In]([Cl])[Cl]`, the Potency entry with MCC-26, in the assay with MKL-1, in the assay with MKL-2, in the assay with WaGa, in the assay with C33A and with CASKI was “inactive” each time. Besides, the Potency result in the assay with Es-2, in the assay on HeLa, in the assay with JEG-3, in the assay on OV90, in the assay on PA-1 and in the assay on SKOV3 was “inactive” each time. Further, the Potency entry in the assay with Tov-21-G and in the assay on Tov112D was “inactive” in each case.

`Nc1ccc(S(=O)(=O)Nc2ccccc2)cc1`: the Potency entry with MCC-13, in the assay with MKL-1, in the assay on MKL-2, in the assay with UISO, in the assay with WaGa and with C33A was “inactive” in each case. The Potency result in the assay with CASKI, in the assay on Es-2, in the assay on HeLa, in the assay on Hek293T, in the assay with JEG-3 and in the assay on OV90 was “inactive” in each case. Further, the Potency result in the assay on PA-1, in the assay on SKOV3, in the assay with Tov-21-G and with Tov112D was “inactive” throughout. Moreover, the activity, negative = cell killing in [1] (setting [2]) was 11.7%; in assay [1] (setting [3]), -2.38%; in assay [1] (setting [5]), -16.6%.
